In PubChem BioAssay (NCATS):
Unmarked numbers belong to inactive results. Records with an inconclusive call do not appear. Calls of active or inactive are those of the source. Unless noted, calls follow the shape of the dose curve; as a rule, active = well fitted curve in either direction with a large enough effect (not every such curve was filed as active); inconclusive = small, poorly fitted or top-dose-only effect, or another doubt; inactive = flat fitted curve, though single readings scatter.

What was measured:
[1] = molecular target: Lysosomal acid glucosylceramidase (Homo sapiens) (UniProt P04062); experiment: Glucocerebrosidase-p2 (AID 348; in the data active = potency below about 10 µM; also: potency is read from the fitted curve at half-maximal effect); details: purified GBA, blue fluorogenic substrate, 40 min
How it was run: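 Normal human glucocerebrosidase (0.2 nM) with blue fluorogenic substrate (80 uM final) in citrate/phosphate pH 5.9 with 10mM sodium taurocholate, 0.01% tween-20; 40 min RT, NaOH/glycine stop; fluorescence Ex 365/Em 440; AC50 from a titration from 0.6 nM upwards.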

[2] = AP1 Signaling Pathway (AID 357); details: ME-180 AP-1-bla reporter, EGF-induced, beta-lactamase ratio, 5 h; at 7.69 µM (top of the series) unless noted; also: % is scaled to controls: 0 for no effect and ±100 for the full control effect
How it was run: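 ME-180 cells with beta-lactamase reporter under AP-1 response element, stimulated with EC50 EGF; compounds tested in titration series, 5 h at 37 °C. CCF4 substrate added 2.5 h at room temperature; 460/530 nm emission ratio gave %activity and AC50.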

[3] = molecular target: Cytochrome P450 1A2 (Homo sapiens) (UniProt P05177); experiment: p450-cyp1a2 (AID 410; calls by dose curve; also: potency is read from the fitted curve at half-maximal effect;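 as to activity change, negative = inhibition: -100% = full effect of reference inhibitor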); details: recombinant CYP1A2, luciferin-ME demethylation, luminescence; series mostly up to 11.4 µM
How it was run: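 Read-out is luminescence from luciferin produced by CYP1A2 demethylation of Luciferin-ME (100uM, at Km). Detection reagent stopped the 60 min NADPH-dependent reaction; signals were normalized to 57 uM furafylline.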

[4] = NFAT Signaling Pathway (AID 444); details: Jurkat NFAT-bla M1, carbachol, beta-lactamase ratio, 5 h; at 7.69 µM (top of the series) unless noted;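 also: carbachol stimulus at about its EC50 of 1 µM final; % is scaled to controls: 0 for no effect and ±100 for the full control effect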
How it was run: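 Jurkat cells carrying an NFAT-driven β-lactamase reporter and co-transfected muscarinic M1 receptor were treated with compound plus carbachol (1 uM final, an EC50 level) for 5 h at 37 °C. CCF4 loading followed for 1 h at RT; 460/530 nm ratio gave %activity.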

[5] = Stat Signaling Pathway (AID 446); details: ME-180 SIE beta-lactamase reporter, IL-6 stimulated, 5 h; at 7.69 µM (top of the series) unless noted;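 also: ME-180 cervical cancer cells given 40 pM IL-6 alongside compound; SIE-controlled beta-lactamase reporter measured as 460/530 nm FRET emission ratio; % is scaled to controls: 0 for no effect and ±100 for the full control effect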
How it was run: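 Normalization used AC90 stimulation (300 pM IL-6) and AC90 inhibition (125 nM pan-JAK inhibitor at 40 pM IL-6). The underlying signal is SIE-driven beta-lactamase in ME-180 cells after 5 h IL-6 exposure with compound.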

[6] = molecular target: Glucocorticoid receptor (Homo sapiens) (UniProt P04150); experiment: GR-GFP Redistribution (AID 450;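 active = compounds whose dose series gives a full or clear partial fitted curve of increased nuclear translocation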; also: potency is read from the fitted curve at half-maximal effect); details: U2OS GR-GFP nuclear translocation, laser cytometry, 2 h
[7] = molecular target: Glucocorticoid receptor (Homo sapiens) (UniProt P04150); experiment: GR-EFC Redistribution (AID 451; calls by dose curve; also: potency is read from the fitted curve at half-maximal effect); details: CHO-K1 GR-EFC translocation, beta-gal luminescence, 2 h
How it was run: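 CHO-K1 cells stably expressing nuclear-localized β-gal enzyme acceptor and GR fused C-terminally to the enzyme donor fragment; ligand-driven nuclear translocation restores β-gal by complementation. Compounds titrated up to 46 uM final, 2 h at 37 °C; luminescence read.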

[8] = molecular target: Mitogen-activated protein kinase 10 (Mus musculus) (UniProt Q61831); experiment: JNK3 AlphaScreen Assay (AID 530); details: JNK3 lysate, c-Jun phosphorylation; series mostly up to 57.1 µM;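 also: kinase came from lysate of stimulated human HepG2 cells; signal reports phosphorylation of biotinylated GST-cJun 1-79 at Ser73 with 10 µM ATP; % is scaled to controls: 0 for no effect and ±100 for the full control effect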
How it was run: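 Biotinylated GST-cJun(1-79) served as substrate for JNK3 in HepG2 lysates stimulated with IL-1beta and TNF-alpha. ATP was 10 uM final, pH 7.6. Ser73 phosphorylation was quantified by AlphaScreen (680 nm excitation).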

[9] = molecular target: 3',5'-cyclic-AMP phosphodiesterase 4B (Homo sapiens) (UniProt Q07343); experiment: qHTS Assay for Inhibitors of PDE-IV (AID 607; active = well fitted activation curve with a large enough effect in the main read-out, with a control signal flat, not every such curve was filed as active; also: % of control where 0% means no effect); details: HEK293 ACTOne CNG channel cells, membrane potential fluorescence; series mostly up to 22.9 µM
How it was run: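 HEK293 ACTOne cells with CNG channel (1000/well), endogenous PDE4; membrane potential dye, compounds up to 22.9 uM final. Fluorescence Ex 535/Em 590; RO 20-1724 (100 uM final) as reference.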

[10] = molecular target: Cytochrome P450 3A4 (Homo sapiens) (UniProt P08684); experiment: qHTS Assay for Activators of Cytochrome P450 3A4 (AID 885; active = well fitted curve in the direction sought with a large enough effect; an effect the other way counts as inactive or inconclusive; also: nearly all actives have a fitted effect of over 65% in size); details: recombinant CYP3A4, Luciferin-PPXE luminescence, 60 min; series mostly up to 57.1 µM
How it was run: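 Human CYP3A4 dealkylates Luciferin-PPXE to luciferin, which luciferase detection converts to light. Substrate was at its KM (25uM), buffer 200mM KPO4, reaction 60 min at RT.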

[11] = qHTS Assay for Identification of Small Molecule Agonists for Hypoxia Response Element Signaling Pathway (AID 914; active = well fitted activation curve with a large enough effect in the signal ratio, with a control signal flat, not every such curve was filed as active; the % refers to the signal ratio; also: % of control where 0% means no effect); details: ME-180 (cervical carcinoma) HRE-bla reporter, beta-lactamase ratio, CoCl2, 17 h; hits give high values
How it was run: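 Positive modulation of EC50 CoCl2-induced hypoxia response element signaling is measured in ME-180 cells with a beta-lactamase reporter. Compounds are titrated, incubation runs 17 hours, and %Activity derives from the blue/green ratio.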

[12] = molecular target: Cytochrome P450 2C19 (Homo sapiens) (UniProt P33261); experiment: qHTS Assay for Inhibitors and Substrates of Cytochrome P450 2C19 (AID 899; active = well fitted curve in the direction sought with a large enough effect; an effect the other way counts as inactive or inconclusive; also: % is scaled to controls: 0 for no effect and ±100 for the full control effect; nearly all actives have a fitted effect of over 60% in size); details: recombinant CYP2C19, luciferin-H EGE luminescence; series mostly up to 11.4 µM
How it was run: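 Human CYP2C19 (5nM) with Luciferin-H EGE at 10uM (its KM) in 50mM KPO4 was preincubated with compound for 10 min at 37C. NADPH regeneration started a 60 min 37C reaction. Luciferin was read by luminescence, normalized to 57uM ketoconazole.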

Cytochrome P450 1A2 (Homo sapiens), sequence (P05177 whole entry, looked up): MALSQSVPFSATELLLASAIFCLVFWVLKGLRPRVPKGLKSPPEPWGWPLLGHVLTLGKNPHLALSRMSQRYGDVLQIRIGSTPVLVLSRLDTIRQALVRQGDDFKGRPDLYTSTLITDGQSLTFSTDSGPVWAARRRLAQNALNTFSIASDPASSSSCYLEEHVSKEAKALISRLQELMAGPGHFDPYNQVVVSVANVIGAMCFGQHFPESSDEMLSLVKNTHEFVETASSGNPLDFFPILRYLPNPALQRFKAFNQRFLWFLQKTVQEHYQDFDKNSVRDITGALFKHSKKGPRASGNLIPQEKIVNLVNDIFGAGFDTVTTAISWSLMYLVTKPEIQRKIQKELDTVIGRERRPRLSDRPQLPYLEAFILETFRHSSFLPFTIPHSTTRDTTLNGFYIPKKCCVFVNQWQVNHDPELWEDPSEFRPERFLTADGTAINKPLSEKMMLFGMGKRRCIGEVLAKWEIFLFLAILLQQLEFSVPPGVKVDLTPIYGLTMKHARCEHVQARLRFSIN
Cytochrome P450 2C19 (Homo sapiens), sequence (P33261 whole entry, looked up): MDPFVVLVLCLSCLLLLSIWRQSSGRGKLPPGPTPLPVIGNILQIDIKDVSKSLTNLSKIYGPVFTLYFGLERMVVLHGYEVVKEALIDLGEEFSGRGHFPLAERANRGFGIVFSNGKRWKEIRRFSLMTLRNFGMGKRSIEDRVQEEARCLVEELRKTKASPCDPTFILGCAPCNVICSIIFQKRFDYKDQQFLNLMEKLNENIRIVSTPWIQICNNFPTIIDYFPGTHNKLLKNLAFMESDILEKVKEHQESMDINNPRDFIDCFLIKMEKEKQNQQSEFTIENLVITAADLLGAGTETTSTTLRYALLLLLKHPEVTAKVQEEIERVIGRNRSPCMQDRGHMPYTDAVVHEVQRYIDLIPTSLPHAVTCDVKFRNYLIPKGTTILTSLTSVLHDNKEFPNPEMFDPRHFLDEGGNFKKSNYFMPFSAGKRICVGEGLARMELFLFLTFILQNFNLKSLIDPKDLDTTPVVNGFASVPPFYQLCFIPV
Cytochrome P450 3A4 (Homo sapiens), sequence (P08684 whole entry, looked up): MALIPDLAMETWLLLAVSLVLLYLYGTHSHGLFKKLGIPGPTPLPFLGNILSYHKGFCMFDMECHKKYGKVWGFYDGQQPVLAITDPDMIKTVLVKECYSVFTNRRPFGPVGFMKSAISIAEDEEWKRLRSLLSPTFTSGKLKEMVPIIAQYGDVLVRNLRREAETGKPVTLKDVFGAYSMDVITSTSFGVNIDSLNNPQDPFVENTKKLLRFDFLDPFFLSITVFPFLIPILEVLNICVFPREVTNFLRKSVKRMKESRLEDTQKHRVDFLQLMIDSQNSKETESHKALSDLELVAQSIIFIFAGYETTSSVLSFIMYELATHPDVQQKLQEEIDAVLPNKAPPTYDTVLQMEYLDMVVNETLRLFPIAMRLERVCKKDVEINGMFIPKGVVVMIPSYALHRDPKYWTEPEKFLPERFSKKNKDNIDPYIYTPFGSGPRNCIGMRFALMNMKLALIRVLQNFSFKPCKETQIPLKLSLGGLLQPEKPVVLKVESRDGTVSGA
Glucocorticoid receptor (Homo sapiens), sequence (P04150 whole entry, looked up, the tested form may be a part): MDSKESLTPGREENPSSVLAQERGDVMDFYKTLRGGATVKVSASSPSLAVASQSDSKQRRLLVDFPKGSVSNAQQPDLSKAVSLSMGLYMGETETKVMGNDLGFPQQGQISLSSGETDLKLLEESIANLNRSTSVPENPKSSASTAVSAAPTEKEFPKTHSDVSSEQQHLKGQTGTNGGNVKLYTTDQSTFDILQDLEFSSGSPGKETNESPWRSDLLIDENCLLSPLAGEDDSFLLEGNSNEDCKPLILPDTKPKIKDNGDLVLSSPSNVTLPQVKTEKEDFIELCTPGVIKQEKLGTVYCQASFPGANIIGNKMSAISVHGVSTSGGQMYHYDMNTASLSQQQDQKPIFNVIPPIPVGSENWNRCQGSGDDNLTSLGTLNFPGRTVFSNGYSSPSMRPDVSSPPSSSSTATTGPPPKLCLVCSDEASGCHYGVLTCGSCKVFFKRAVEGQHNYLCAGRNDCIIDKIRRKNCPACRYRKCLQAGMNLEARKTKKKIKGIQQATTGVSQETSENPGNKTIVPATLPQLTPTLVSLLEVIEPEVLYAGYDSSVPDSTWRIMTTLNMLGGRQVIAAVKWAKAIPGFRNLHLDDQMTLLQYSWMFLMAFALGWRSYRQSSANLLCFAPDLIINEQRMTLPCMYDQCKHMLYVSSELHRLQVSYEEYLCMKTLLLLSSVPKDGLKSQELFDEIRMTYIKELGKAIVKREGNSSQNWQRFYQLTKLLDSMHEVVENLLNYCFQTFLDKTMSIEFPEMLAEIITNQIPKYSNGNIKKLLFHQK
Lysosomal acid glucosylceramidase (Homo sapiens), sequence (P04062 whole entry, looked up): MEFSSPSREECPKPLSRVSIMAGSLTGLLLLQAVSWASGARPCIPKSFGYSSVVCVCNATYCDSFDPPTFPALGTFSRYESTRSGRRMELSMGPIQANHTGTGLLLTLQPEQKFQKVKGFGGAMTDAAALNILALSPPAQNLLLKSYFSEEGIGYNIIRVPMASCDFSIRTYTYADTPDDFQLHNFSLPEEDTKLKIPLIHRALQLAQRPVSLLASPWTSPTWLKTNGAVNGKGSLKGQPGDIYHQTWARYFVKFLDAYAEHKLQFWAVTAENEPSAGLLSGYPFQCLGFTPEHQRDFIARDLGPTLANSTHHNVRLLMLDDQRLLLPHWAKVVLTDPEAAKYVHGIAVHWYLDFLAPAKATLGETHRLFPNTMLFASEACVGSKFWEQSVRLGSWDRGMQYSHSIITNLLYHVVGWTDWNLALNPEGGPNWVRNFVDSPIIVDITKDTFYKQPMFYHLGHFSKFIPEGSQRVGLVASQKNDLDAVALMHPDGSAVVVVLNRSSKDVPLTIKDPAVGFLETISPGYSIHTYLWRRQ
3',5'-cyclic-AMP phosphodiesterase 4B (Homo sapiens), sequence (Q07343 whole entry, looked up): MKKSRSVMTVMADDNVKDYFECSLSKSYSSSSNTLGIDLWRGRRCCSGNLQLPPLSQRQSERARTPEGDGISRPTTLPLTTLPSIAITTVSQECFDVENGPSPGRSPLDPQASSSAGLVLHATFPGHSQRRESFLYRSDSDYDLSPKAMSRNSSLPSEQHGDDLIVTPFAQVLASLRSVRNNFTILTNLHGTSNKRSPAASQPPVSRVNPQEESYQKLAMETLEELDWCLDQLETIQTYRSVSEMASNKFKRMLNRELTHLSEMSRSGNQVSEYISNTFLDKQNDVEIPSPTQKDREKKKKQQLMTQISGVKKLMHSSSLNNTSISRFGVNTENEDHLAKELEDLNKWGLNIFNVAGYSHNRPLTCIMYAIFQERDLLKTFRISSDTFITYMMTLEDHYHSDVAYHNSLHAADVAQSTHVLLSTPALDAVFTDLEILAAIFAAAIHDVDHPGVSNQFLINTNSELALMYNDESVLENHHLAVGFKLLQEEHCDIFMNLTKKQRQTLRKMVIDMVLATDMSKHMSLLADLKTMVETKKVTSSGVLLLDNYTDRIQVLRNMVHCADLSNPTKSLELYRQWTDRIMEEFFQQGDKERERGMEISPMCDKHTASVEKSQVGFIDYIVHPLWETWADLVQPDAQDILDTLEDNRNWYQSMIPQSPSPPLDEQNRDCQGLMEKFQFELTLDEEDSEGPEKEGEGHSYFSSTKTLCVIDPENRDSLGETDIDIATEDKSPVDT

Compound | Potency [1] | activity change, negative = inhibition [2] | activity change, negative = inhibition [3] | activity change, negative = inhibition [4] | activity, negative = inhibition [5] | Potency [6] | Potency [7] | activity change, negative = inhibition [8] | outcome [9] | activity change, positive = activation [10] | activation [11] | Potency [3] | Potency [12]
Cc1c([C@@H](C)[C@H]2NC[C@H](C)C[C@@H]2O)ccc2c1C[C@@H]1[C@H]2CC=C2C[C@@H](O)CC[C@@]21C | > 11.4 µM | -4.38% | 1.3% [at 2.29 µM] | -6.08% | -1.08% | > 46 µM | > 9.22 µM | -0.822% [at 11.4 µM] | inactive | -38% [at 11.4 µM] | 4.43% |  | 
O=P(O)(O)CCP(=O)(O)O | > 11.4 µM | -10.9% |  | 7.15% | 11.8% | > 46 µM |  | -1.32% [at 11.4 µM] | inactive |  |  | inactive | 
Cc1ccc(C2(c3ccc(C)c(O)c3C)CCN(C)CC2)c(C)c1O | > 11.4 µM | 2.94% |  | 3.1% | 3.48% | > 46 µM | > 9.22 µM |  | inactive |  |  | 5.01 µM (active) | 
O=[As](O)(O)c1ccc(N=Nc2ccc(O)cc2)cc1 | > 11.4 µM | 3.33% |  | 9.82% | 3.63% | > 46 µM | > 9.22 µM | -2.48% [at 11.4 µM] | inactive |  | 5.33% | inactive | 
CC1=NN(c2ccc(S(=O)(=O)O)cc2C)C(=[OH+])[C@H]1N=Nc1cc(S(=O)(=O)O)ccc1C(=O)O.O.[Cr] | > 11.4 µM | -5.8% |  | 12.1% | 7.29% | > 46 µM | > 9.22 µM | -0.77% [at 11.4 µM] | inactive |  |  | inactive | 
O=C(O)C(C(=O)O)P(=S)(S)c1ccccc1 (stereo not drawn) | > 11.4 µM | 3.83% |  | 11.1% | 2.85% | > 46 µM | > 9.22 µM | 2.73% [at 11.4 µM] | inactive |  |  | inactive | 
CC(C)CC(=O)C[C@H](O)C(Cl)(Cl)Cl | > 11.4 µM | 3.65% |  | -9% | -1.91% | > 46 µM | > 9.22 µM | 5.57% [at 11.4 µM] | inactive |  |  | inactive | 
O=C(O)C[O][Sb][O]CC(=O)O | > 11.4 µM | 4.83% | -7.8% [at 2.29 µM] | 6.08% | 7.88% | > 46 µM | > 9.22 µM | 1.01% [at 11.4 µM] | inactive |  |  |  | inactive
CC(=O)OC1=CC2=CC[C@H]3[C@H]4CCC(=O)[C@@]4(C)CC(=O)[C@]3(S)[C@]2(C)CC1 | > 11.4 µM | -0.915% | -9.4% [at 2.29 µM] | 2.48% | -7.63% | > 46 µM | > 9.22 µM | -3.16% [at 11.4 µM] | inactive |  | -4.78% |  | 
CO[C@H]1[C@H](O)[C@H](O[C@@H]2[C@H](Oc3cccc4c(O)c5c(=O)oc6ccc(C)c7c(=O)oc(c34)c5c67)O[C@@H](C)[C@H](O)[C@H]2O)O[C@@H](C)[C@@H]1O | > 11.4 µM | 1.4% |  | 10.4% | 7.37% | > 46 µM | > 9.22 µM |  | inactive |  |  | inactive | 
N[C@@H](Cc1ccccc1)P(=O)(O)O | > 11.4 µM | -2.48% |  | 12.4% | -2.79% | > 46 µM |  | 3.3% [at 11.4 µM] | inactive |  |  | inactive | 
CC(C)C(=O)CP(=O)(O)O | > 11.4 µM | 10.1% |  | 7.02% | 5.14% | > 46 µM | > 9.22 µM | 3.33% [at 11.4 µM] | inactive |  |  | inactive | 
C[C@H](Br)C(=O)N[C@H](CO)C(=O)O | > 11.4 µM | -6.82% |  | 5.22% | -2.06% | > 46 µM | > 9.22 µM | 0.572% [at 11.4 µM] | inactive |  |  | inactive | 
O=C(NCP(=O)(O)O)c1cccnc1 | > 11.4 µM | 23.1% |  | 5.87% | 4.58% | > 46 µM | > 9.22 µM | 0.703% [at 11.4 µM] | inactive |  |  | inactive | 
O=C(O)[C@H]1[O][Sb][O][C@@H](C(=O)O)C1O (stereo partly drawn) | > 11.4 µM | 1.25% | -15% [at 2.29 µM] | 8.28% | 6.32% | > 46 µM |  | -2.33% [at 11.4 µM] | inactive |  |  |  | 
CN(C)CS/C(N)=N/[C@H](O)C(Cl)(Cl)Cl | > 11.4 µM | 1.46% | 4.1% [at 2.29 µM] | 23.1% | 3.46% | > 46 µM | > 9.22 µM | 3.54% [at 11.4 µM] | inactive |  | 7.72% |  | 
N[C@H](Cc1ccc2oc3cc(=O)c4ccccc4c-3nc2c1)C(=O)O | > 11.4 µM | 25.4% |  | -17.2% | 7.75% | > 46 µM | > 9.22 µM | 0.331% [at 11.4 µM] | inactive | -32.5% [at 11.4 µM] |  | 1.26 µM (active) | 
C[n+]1c(/C=C\c2ccc(O)c3ncccc23)[se]c2ccccc21 | > 11.4 µM | -7.45% | -22.7% [at 2.29 µM] | -19% | 13% | > 46 µM |  | -13.6% [at 11.4 µM] | inactive | -31.7% [at 11.4 µM] |  |  | 
O=C(O)CSCC(=O)O | > 11.4 µM | -1.42% |  | 2.38% | 7.17% | > 46 µM |  | 8.86% [at 11.4 µM] | inactive |  |  | inactive | 
COc1ccc(C(=O)O[C@H]2CC[C@@]3(C)[C@H]4CC[C@H]5[C@]3(C[C@]3(O)[C@H]6CN7C[C@H](C)CC[C@H]7[C@](C)(O)[C@]6(O)[C@H](O)C[C@]53O)O[C@]24O)cc1OC | > 11.4 µM | 1.14% | -20.9% [at 2.29 µM] | -1.26% | -2.58% | > 46 µM | > 9.22 µM | -0.646% [at 11.4 µM] | inactive |  |  |  | inactive
CC1=C2C(=O)[C@@H]3[C@@H](CC=C4C[C@@H](O)CC[C@@]43C)[C@H]2CC[C@@]12O[C@H]1C[C@H](C)CN[C@H]1[C@@H]2C | > 11.4 µM | 1.78% |  | 3.5% | 0.17% | > 46 µM | > 9.22 µM | 0.541% [at 11.4 µM] | inactive |  |  | inactive | 
COc1cc2c(cc1OC)[C@]13CC[N@+]4(C)CC5=CCO[C@H]6CC(=O)N2[C@@H]1[C@@H]6[C@@H]5C[C@]34O | > 11.4 µM | -12.3% | -11.4% [at 2.29 µM] | 4.86% | -5.46% | > 46 µM | > 9.22 µM | 1.38% [at 11.4 µM] | inactive | -28.5% [at 11.4 µM] |  |  | 
NC[C@@H](O)CSP(=O)(O)O | > 11.4 µM | -1.23% |  | -18.7% | 2.46% | > 46 µM | > 9.22 µM | -5.07% [at 11.4 µM] | inactive |  |  | inactive | 
O=C(O)CS(=O)(=O)C(c1ccccc1)c1ccccc1 | > 11.4 µM | -6.22% | -15.7% [at 2.29 µM] | -2.65% | 3.8% | > 46 µM |  | 1.62% [at 11.4 µM] | inactive |  |  |  | inactive
NCCc1c[nH]c2ccc(OC(=O)C(=O)O)cc12 | > 11.4 µM | 9.07% |  | 6.17% | 10.1% | > 46 µM | > 9.22 µM | 8.58% [at 11.4 µM] | inactive |  |  | 2.51 µM (active) | 
